Test [1] can be described thus: ATG_CRE_CIS: Attagene CIS-FACTORIAL HepG2 Assay for human cAMP Responsive Element (CRE) binding protein 3 (AID 2282926). The conditions noted are these: HepG2 CRE cis-reporter, Attagene multiplexed mRNA; actives raise or lower the signal. Put shortly: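 Induced reporter mRNA from a CRE cis element, measured in HepG2 among many multiplexed units at 24 h. Detection used RT-PCR plus capillary electrophoresis of fluorescent fragments; DMSO served as negative control.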

The target of test [2] is CCAAT/enhancer-binding protein beta (Homo sapiens) (UniProt P17676). As to the kind of experiment: ATG_C_EBP_CIS: Attagene CIS-FACTORIAL HepG2 Assay for human CCAAT/Enhancer Binding Protein (C/EBP) beta (AID 2282927). Conditions: HepG2 Attagene cis-factorial transcription factor reporter; actives raise or lower the signal. The essentials:
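Following a 24 h incubation with test chemical, transfected HepG2 cells yielded RNA whose reporter transcripts were quantified by RT-PCR and fluorescent capillary electrophoresis, with DMSO serving as baseline for bidirectional fitting.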

Test [3] can be described thus: ATG_CMV_CIS: Attagene CIS-FACTORIAL HepG2 Assay for human CMV (Internal Marker) (AID 2282928).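 Further: endpoint acts as a background internal control marker rather than a target.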 Conditions: HepG2 CMV promoter reporter, transcription factor profiling; actives raise or lower the signal. Put shortly:
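24 h chemical treatment, HepG2 with transient multi-reporter transfection; RNA → oligo(dT) RT → PCR → 6-FAM extension → HpaI digest → CE fluorescence. Bidirectional fit, DMSO negative control.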

Test [4] is described as follows: ATG_DR4_LXR_CIS: Attagene CIS-FACTORIAL HepG2 Assay for human Liver X Receptor (LXR), DR4 submotif (AID 2282929). The conditions noted are these: HepG2 Attagene DR4 cis-reporter, mRNA transcription; actives raise or lower the signal. Put shortly:
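HepG2, transient MRTU transfection, cis-element (DR4) promoter; 24 h compound exposure; total RNA → oligo(dT) RT → PCR → 6-FAM primer extension → HpaI cut → CE. Gain/loss vs DMSO, bidirectional fit.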

Test [5] can be described thus: ATG_AP_1_CIS: Attagene CIS-FACTORIAL HepG2 Assay for human Activator Protein 1 (AP-1) (AID 2282931). Conditions: HepG2 Attagene cis-factorial AP-1 reporter mRNA; actives raise or lower the signal. The essentials:
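Transient MRTU transfection of HepG2 → 24 h chemical treatment → RNA isolation, RT-PCR, 6-FAM labelling, HpaI digest → capillary electrophoresis. Fit: bidirectional, DMSO negative control.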

Test [6] in a line: ATG_BRE_CIS: Attagene CIS-FACTORIAL HepG2 Assay for human Bone Morphogenetic Protein (BMP) Response Element (BRE) (AID 2282933). The conditions noted are these: HepG2 BMP response element reporter, Attagene transcription factor profiling; actives raise or lower the signal. The essentials:
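HepG2 cells transiently transfected with multiplexed cis-element reporter units were dosed with chemical for 24 h. Reporter mRNA was measured by RT-PCR with fluorescent labelling, HpaI digestion and capillary electrophoresis; bidirectional fitting relative to DMSO.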

Test [7] has as its target Transcription factor E2F1 (Homo sapiens) (UniProt Q01094). As to the kind of experiment: ATG_E2F_CIS: Attagene CIS-FACTORIAL HepG2 Assay for human E2F Transcription Factor 1 (AID 2282935). Conditions: HepG2 Attagene cis-reporter, E2F reporter RNA transcripts; actives raise or lower the signal. The essentials: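 In this cis-factorial format, endogenous factor activity drives transfected reporters in HepG2; transcripts collected at 24 h are quantified by fluorescence after RT-PCR and capillary separation.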

Test [8] in a line: ATG_E_Box_CIS: Attagene CIS-FACTORIAL HepG2 Assay for human Enhancer Box (E-box) (AID 2282936). Conditions: HepG2 E-box cis-reporter transcription, actives raise or lower the signal. The essentials:
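Measured 24 h post-dosing in HepG2 cells transfected with multiple cis-regulated reporter units, signal being reporter mRNA induction detected by fluorescent RT-PCR with capillary electrophoresis; gain or loss fitted against DMSO.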

Test [9] in a line: ATG_M_61_CIS: Attagene CIS-FACTORIAL HepG2 Assay for M61 Transcription Factor (Internal Marker) (AID 2282937). Conditions: HepG2 Attagene CIS-FACTORIAL M61 internal marker reporter; actives raise or lower the signal. Put shortly: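 Human liver HepG2, transient MRTU transfection (cis promoter elements), 24 h compound. Total RNA → oligo(dT) RT → PCR → FAM label → HpaI → CE. Internal background marker; bidirectional fitting, DMSO = baseline.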

Test [10] is described as follows: ATG_M_19_CIS: Attagene CIS-FACTORIAL HepG2 Assay for M19 Transcription Factor (Internal Marker) (AID 2282939). The conditions noted are these: HepG2 Attagene CIS-FACTORIAL M19 internal marker reporter; actives raise or lower the signal. Put shortly: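 HepG2 cells transiently transfected with cis-regulated multiple reporter transcription units were dosed for 24 h; reporter mRNA was quantified by RT-PCR, 6-FAM primer-extension labelling, HpaI digestion and capillary electrophoresis, with bidirectional fitting against DMSO baseline.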

Test [11] can be described thus: ATG_Ets_CIS: Attagene CIS-FACTORIAL HepG2 Assay for human Erythroblast Transformation Specific (ETS) (AID 2282941). The conditions noted are these: HepG2 ETS cis-reporter transcription, actives raise or lower the signal. The essentials:
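Cis-regulated reporter mRNA induction in HepG2 (transient transfection), 24 h exposure, RT-PCR plus capillary electrophoresis detection; DMSO serves as negative control and baseline.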

For test [12], the target named is Hepatocyte nuclear factor 3-beta (Homo sapiens) (UniProt Q9Y261). As to the kind of experiment: ATG_FoxA2_CIS: Attagene CIS-FACTORIAL HepG2 Assay for human Forkhead box A2 (FOXA2) (AID 2282942). The conditions noted are these: HepG2 cis-reporter transcription factor activity, 24 h; actives raise or lower the signal. Put shortly:
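Transient MRTU transfection of HepG2 liver cells; 24 h treatment; total RNA → oligo(dT) RT → PCR → FAM primer extension → HpaI cut → CE. Bidirectional fit vs DMSO.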

Test [13] in a line: ATG_FoxO_CIS: Attagene CIS-FACTORIAL HepG2 Assay for human Forkhead box O (FoxO) (AID 2282943). Conditions: HepG2 Attagene cis-reporter, FoxO element, mRNA; actives raise or lower the signal. Put shortly: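 Values reflect reporter mRNA induction or loss in HepG2 cells 24 h post-dosing, fitted bidirectionally with DMSO as negative control and baseline. Detection used RT-PCR and fluorescence capillary electrophoresis.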

The nature of test [14]: ATG_GLI_CIS: Attagene CIS-FACTORIAL HepG2 Assay for human Zinc Finger Protein GLI1 (AID 2282945). The conditions noted are these: HepG2, Attagene cis-factorial reporter mRNA, GLI element; actives raise or lower the signal. Put shortly: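 HepG2 cells transiently transfected with cis-promoter multiplexed reporter units report endogenous transcription factor activity. After 24 h chemical exposure, reporter mRNA was quantified by RT-PCR, 6-FAM labelling, HpaI digestion and capillary electrophoresis, with bidirectional fitting against DMSO.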

Test [15] has as its target Bile acid receptor (Homo sapiens) (UniProt Q96RI1). The experiment in a line: ATG_IR1_CIS: Attagene CIS-FACTORIAL HepG2 Assay for human Nuclear Receptor Subfamily 1 Group H Member 4 (NR1H4), IR1 submotif (AID 2282946). The conditions noted are these: IR1 reporter transcription, actives raise or lower the signal. The essentials: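 Readout: reporter transcript levels by RT-PCR with fluorescent capillary electrophoresis, from HepG2 cells transiently transfected with multiplexed cis-regulated reporters and dosed 24 h. Gain- or loss-of-signal fitted versus DMSO negative control.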

Test [16] is described as follows: ATG_AP_2_CIS: Attagene CIS-FACTORIAL HepG2 Assay for human Activator Protein 2 (AP-2) (AID 2282932). Conditions: HepG2 AP-2 cis-reporter, Attagene transcription factor profiling; actives raise or lower the signal. The essentials:
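Assay in transfected HepG2 with promoter-regulated reporters, 24 h incubation after dosing. Signal is reporter mRNA fluorescence (RT-PCR, capillary electrophoresis), analysed for both increases and decreases relative to DMSO controls.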

Test [17] concerns the target Retinoic acid receptor alpha (Homo sapiens) (UniProt P10276). As to the kind of experiment: ATG_DR5_RAR_CIS: Attagene CIS-FACTORIAL HepG2 Assay for human Retinoic Acid Receptor Alpha (RARE), DR5 submotif (AID 2282934). Conditions: HepG2 Attagene cis-factorial RARE DR5 reporter, mRNA; actives raise or lower the signal. Put shortly:
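Endpoint fitted in both directions relative to DMSO as negative control. It reflects DR5 cis-element reporter mRNA induction in transiently transfected HepG2 cells, measured 24 h after dosing through RT-PCR and fluorescent capillary electrophoresis.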

Test [18] is described as follows: ATG_EGR_CIS: Attagene CIS-FACTORIAL HepG2 Assay for human Early Growth Response 1 (EGR1) (AID 2282938). The conditions noted are these: HepG2 Attagene CIS-FACTORIAL EGR reporter mRNA; actives raise or lower the signal. Put shortly:
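Transient transfection of human HepG2 with multiple cis-regulated reporter units, chemical exposure 24 h, total RNA isolated. Reverse transcription, PCR, fluorescent labelling and capillary electrophoresis quantify reporter transcripts; activity fitted bidirectionally against DMSO.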

A short description of test [19]: ATG_GATA_CIS: Attagene CIS-FACTORIAL HepG2 Assay for human GATA Binding Protein (AID 2282944). Conditions: HepG2 GATA cis-element reporter, Attagene multiplex mRNA; actives raise or lower the signal. The essentials: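 HepG2 cells transiently transfected with multiplexed cis-element reporter units reflecting endogenous transcription factor activity; reporter mRNA measured after 24 h dosing by RT-PCR, 6-FAM labeling, HpaI digestion and capillary electrophoresis. Bidirectional fitting versus DMSO baseline.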

Test [20] concerns the target Aryl hydrocarbon receptor (Homo sapiens) (UniProt P35869). As to the kind of experiment: ATG_Ahr_CIS: Attagene CIS-FACTORIAL HepG2 Assay for human Aryl Hydrocarbon Receptor (Ahr) (AID 2282930). The conditions noted are these: HepG2 AhR cis-factorial reporter transcription; actives raise or lower the signal. The essentials: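 Values derive from bidirectional fitting against DMSO negative control. Underlying signal: cis-element reporter mRNA in transiently transfected HepG2, harvested 24 h post-dose and measured by RT-PCR plus capillary electrophoresis.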

The structures appear in SMILES notation. The source made the active and inactive calls. How the source made its calls: active means hit-call score of the fitted dose curve at least 0.9, where 1 is the maximum; inactive means score below 0.9.

What is called AC50 is the concentration at which the activity in the assay is half-maximal.

Hepatocyte nuclear factor 3-beta (Homo sapiens), sequence (Q9Y261 whole entry, looked up): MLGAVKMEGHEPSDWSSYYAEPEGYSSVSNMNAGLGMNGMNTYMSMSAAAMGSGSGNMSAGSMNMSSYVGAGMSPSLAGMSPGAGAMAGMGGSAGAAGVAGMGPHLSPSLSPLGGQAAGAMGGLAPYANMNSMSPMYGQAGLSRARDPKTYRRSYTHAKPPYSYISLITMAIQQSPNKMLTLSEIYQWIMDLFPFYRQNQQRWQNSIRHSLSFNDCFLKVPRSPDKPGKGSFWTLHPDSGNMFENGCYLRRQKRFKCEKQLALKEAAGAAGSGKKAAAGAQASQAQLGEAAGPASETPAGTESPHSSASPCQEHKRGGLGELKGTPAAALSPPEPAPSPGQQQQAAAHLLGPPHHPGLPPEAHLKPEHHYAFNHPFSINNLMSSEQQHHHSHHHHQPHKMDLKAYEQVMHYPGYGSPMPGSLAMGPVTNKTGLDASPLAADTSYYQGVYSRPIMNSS
Transcription factor E2F1 (Homo sapiens), sequence (Q01094 whole entry, looked up): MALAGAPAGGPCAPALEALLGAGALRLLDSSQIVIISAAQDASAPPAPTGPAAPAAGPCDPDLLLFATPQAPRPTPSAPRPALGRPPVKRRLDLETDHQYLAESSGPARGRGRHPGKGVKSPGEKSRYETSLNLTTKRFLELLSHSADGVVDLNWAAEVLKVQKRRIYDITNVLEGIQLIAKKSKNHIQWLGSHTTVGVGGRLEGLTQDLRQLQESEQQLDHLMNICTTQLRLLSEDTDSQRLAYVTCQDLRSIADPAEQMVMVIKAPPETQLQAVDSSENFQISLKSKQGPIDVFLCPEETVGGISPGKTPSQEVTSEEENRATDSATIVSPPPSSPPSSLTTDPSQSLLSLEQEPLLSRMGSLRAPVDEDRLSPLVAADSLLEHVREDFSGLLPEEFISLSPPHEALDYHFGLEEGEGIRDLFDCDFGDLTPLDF
Retinoic acid receptor alpha (Homo sapiens), sequence (P10276 whole entry, looked up): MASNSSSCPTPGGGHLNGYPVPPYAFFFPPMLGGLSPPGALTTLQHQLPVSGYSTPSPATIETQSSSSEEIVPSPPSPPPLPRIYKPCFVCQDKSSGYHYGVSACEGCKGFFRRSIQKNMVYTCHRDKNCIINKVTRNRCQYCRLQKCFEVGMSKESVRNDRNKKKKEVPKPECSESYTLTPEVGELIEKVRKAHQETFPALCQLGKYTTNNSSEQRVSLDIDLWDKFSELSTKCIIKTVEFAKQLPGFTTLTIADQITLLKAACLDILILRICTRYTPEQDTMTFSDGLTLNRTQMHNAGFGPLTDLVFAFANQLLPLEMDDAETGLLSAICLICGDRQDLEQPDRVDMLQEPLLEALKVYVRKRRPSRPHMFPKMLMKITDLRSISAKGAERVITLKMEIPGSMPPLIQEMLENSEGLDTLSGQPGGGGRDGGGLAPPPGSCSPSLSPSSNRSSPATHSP
CCAAT/enhancer-binding protein beta (Homo sapiens), sequence (P17676 whole entry, looked up): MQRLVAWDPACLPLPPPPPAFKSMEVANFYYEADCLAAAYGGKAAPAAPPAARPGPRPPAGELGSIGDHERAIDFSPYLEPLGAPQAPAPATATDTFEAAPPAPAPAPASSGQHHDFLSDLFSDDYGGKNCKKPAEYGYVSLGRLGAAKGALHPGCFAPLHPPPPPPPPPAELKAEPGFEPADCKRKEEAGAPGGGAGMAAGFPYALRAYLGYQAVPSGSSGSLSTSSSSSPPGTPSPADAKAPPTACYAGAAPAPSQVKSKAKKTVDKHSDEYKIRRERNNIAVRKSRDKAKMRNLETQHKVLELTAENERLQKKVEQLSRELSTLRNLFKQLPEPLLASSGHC
Bile acid receptor (Homo sapiens), sequence (Q96RI1 whole entry, looked up): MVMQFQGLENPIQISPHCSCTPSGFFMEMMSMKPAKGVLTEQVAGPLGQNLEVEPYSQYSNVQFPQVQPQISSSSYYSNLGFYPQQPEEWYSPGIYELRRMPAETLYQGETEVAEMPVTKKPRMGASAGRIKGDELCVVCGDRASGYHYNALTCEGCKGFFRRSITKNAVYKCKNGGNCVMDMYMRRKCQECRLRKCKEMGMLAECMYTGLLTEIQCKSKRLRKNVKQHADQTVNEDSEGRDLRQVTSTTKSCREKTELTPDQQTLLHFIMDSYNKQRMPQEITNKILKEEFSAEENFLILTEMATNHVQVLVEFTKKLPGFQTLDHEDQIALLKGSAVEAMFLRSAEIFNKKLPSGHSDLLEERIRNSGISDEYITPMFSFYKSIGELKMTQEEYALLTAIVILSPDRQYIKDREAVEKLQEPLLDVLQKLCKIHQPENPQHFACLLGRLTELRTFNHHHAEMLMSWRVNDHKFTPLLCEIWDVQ
Aryl hydrocarbon receptor (Homo sapiens), sequence (P35869 whole entry, looked up): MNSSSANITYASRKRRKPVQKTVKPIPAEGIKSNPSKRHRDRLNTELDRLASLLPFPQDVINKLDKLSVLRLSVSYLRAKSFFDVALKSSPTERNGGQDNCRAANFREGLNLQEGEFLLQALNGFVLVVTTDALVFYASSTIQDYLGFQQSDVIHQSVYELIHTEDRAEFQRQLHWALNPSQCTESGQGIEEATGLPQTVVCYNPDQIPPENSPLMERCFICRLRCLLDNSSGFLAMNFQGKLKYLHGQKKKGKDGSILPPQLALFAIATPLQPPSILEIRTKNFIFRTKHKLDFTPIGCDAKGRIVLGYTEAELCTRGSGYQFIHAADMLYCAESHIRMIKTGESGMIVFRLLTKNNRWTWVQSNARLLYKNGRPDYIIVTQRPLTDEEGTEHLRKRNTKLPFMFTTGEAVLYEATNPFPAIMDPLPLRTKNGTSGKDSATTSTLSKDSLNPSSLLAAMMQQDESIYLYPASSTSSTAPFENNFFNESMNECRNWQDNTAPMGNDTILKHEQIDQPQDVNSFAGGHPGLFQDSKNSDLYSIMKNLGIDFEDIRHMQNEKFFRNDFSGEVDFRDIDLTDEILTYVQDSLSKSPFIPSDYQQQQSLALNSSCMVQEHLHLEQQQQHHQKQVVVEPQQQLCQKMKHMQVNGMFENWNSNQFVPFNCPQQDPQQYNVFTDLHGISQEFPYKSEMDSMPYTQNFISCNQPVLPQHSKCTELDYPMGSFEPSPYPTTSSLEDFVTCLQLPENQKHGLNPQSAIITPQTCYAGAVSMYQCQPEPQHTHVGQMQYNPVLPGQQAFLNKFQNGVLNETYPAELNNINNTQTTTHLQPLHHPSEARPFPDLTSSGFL

`O=[N+]([O-])c1ccc(O)cc1C(F)(F)F`: the AC50 was 48 µM (active) in test [1]; 58.8 µM (active) in test [2]; 100 µM (active) in test [3]; 71.8 µM (active) in test [5]; 37.5 µM (active) in test [6]. In addition, the result in [4], in [7], in test [8], in test [9], in test [10] and in [11] was inactive. Besides, the compound was classed as inactive in test [12], in test [13], in [14] and in test [15].
For `CCC(=O)OCCOc1ccccc1`, the compound was called inactive in test [1], in test [2], in test [3], in test [5], in [16] and in test [6]. In addition, the compound was called inactive in [17], in [7], in [8], in [9], in test [18] and in test [10]. In addition, the outcome in test [11], in test [12], in test [13], in [19] and in test [14] was inactive.
As to `CC/C=C\CC/C=C/CO`, the call in test [1], in test [2], in test [3], in [20], in test [5] and in test [16] was inactive. For the same compound, the call in [6], in test [17], in [7], in [8], in test [9] and in [18] was inactive. Besides, the result in [10], in test [11], in test [12], in test [13], in test [19] and in test [14] was inactive.
For `C#CC(C)(O)CC(C)C` (centres undefined), the outcome in test [1], in test [2], in test [3], in [4], in test [5] and in [16] was inactive. Besides, the compound was classed as inactive in test [6], in [17], in [7], in test [9], in test [18] and in test [10]. Further, the outcome in [11] and in test [12] was inactive.
